Source: PubChem BioAssay AID1159580 (chemical genetic matrix, 2015)
Out of some 5,500 compounds screened, about 2,000 (36%) were called active. Inconclusive results (about 18%) are left out. No stated cut-off is given here; in the data, active means normalized growth mostly below about 0.91 (no sharp cut-off); inconclusive means no clear call, values can overlap the other calls; inactive means mostly above about 0.92. Some of the results follow.

Assay: chemical genetic growth profiling, strain panel (AID 1159580);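 further: tested at 20 µM; growth read once vehicle control cultures reached saturation at 30 °C; 1 = growth at the plate median or of vehicle wells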
Details: growth OD

Measured: normalized growth

COc1ccc2c(c1)O[C@H]1c3ccc(OC)cc3OC[C@@H]21
inactive: S. cerevisiae deletion strains, locus YJR075W, strain HOC1, stronger effect = lower value 0.969 | S. cerevisiae deletion strains, locus YKL068W, stronger effect = lower value 0.99 | S. cerevisiae deletion strains, locus YKL085W, strain MDH1 (second series), stronger effect = lower value 0.98 | S. cerevisiae deletion strains, locus YKL085W, strain MDH1, stronger effect = lower value 0.98 | S. cerevisiae deletion strains, locus YKL160W, strain elf1, stronger effect = lower value 1.03 | S. cerevisiae deletion strains, locus YKL190W, strain CNB1, stronger effect = lower value 1.01 | S. cerevisiae deletion strains, locus YKR001C, strain vps1, stronger effect = lower value 0.936 | S. cerevisiae deletion strains, locus YKR026C, strain gcn3, stronger effect = lower value 1.02 | S. cerevisiae deletion strains, locus YKR091W, strain srl3, stronger effect = lower value 1.03 | S. cerevisiae deletion strains, locus YLL001W, strain dnm1, stronger effect = lower value 1.02 | S. cerevisiae deletion strains, locus YLL026W, stronger effect = lower value 1.03 | S. cerevisiae deletion strains, locus YLL041C, strain sdh2, stronger effect = lower value 1.03 | S. cerevisiae deletion strains, locus YLR027C, strain aat2, stronger effect = lower value 1.01 | S. cerevisiae deletion strains, locus YLR039C, strain RIC1, stronger effect = lower value 0.767 | S. cerevisiae deletion strains, locus YLR058C, strain SHM2, stronger effect = lower value 0.957 | S. cerevisiae deletion strains, locus YLR102C, strain apc9, stronger effect = lower value 0.949 | S. cerevisiae deletion strains, locus YLR113W, strain HOG1, stronger effect = lower value 1.02 | S. cerevisiae deletion strains, locus YLR221C, strain rsa3, stronger effect = lower value 1.02 | S. cerevisiae deletion strains, locus YLR258W, strain gsy2, stronger effect = lower value 1.03 | S. cerevisiae deletion strains, locus YLR262C, strain YPT6 (second series), stronger effect = lower value 1 | S. cerevisiae deletion strains, locus YLR262C, strain YPT6, stronger effect = lower value 0.744 | S. cerevisiae deletion strains, locus YLR268W, strain sec22, stronger effect = lower value 0.9 | S. cerevisiae deletion strains, locus YLR320W, strain mms22, stronger effect = lower value 1.02 | S. cerevisiae deletion strains, locus YLR330W, strain CHS5, stronger effect = lower value 0.975 | S. cerevisiae deletion strains, locus YLR342W, strain FKS1, stronger effect = lower value 1.02 | S. cerevisiae deletion strains, locus YLR357W, strain rsc2, stronger effect = lower value 0.99 | S. cerevisiae deletion strains, locus YLR370C, strain arc18, stronger effect = lower value 1.03 | S. cerevisiae deletion strains, locus YLR371W, strain rom2, stronger effect = lower value 0.972 | S. cerevisiae deletion strains, locus YLR384C, strain iki3, stronger effect = lower value 1.03 | S. cerevisiae deletion strains, locus YML016C, strain PPZ1, stronger effect = lower value 0.985 | S. cerevisiae deletion strains, locus YML120C, strain ndi1, stronger effect = lower value 1.02 | S. cerevisiae deletion strains, locus YML124C, strain tub3, stronger effect = lower value 0.95 | S. cerevisiae deletion strains, locus YMR058W, strain fet3, stronger effect = lower value 1.02 | S. cerevisiae deletion strains, locus YMR078C, strain ctf18, stronger effect = lower value 0.915 | S. cerevisiae deletion strains, locus YMR125W, strain sto1, stronger effect = lower value 1.02 | S. cerevisiae deletion strains, locus YMR129W, stronger effect = lower value 1.03 | S. cerevisiae deletion strains, locus YMR205C, strain PFK2, stronger effect = lower value 1.04 | S. cerevisiae deletion strains, locus YMR223W, strain ubp8, stronger effect = lower value 0.92 | S. cerevisiae deletion strains, locus YMR231W, strain pep5, stronger effect = lower value 1.03 | S. cerevisiae deletion strains, locus YMR307W, strain GAS1, stronger effect = lower value 0.927 | S. cerevisiae deletion strains, locus YNL067W, strain RPL9B, stronger effect = lower value 0.989 | S. cerevisiae deletion strains, locus YNL071W, strain lat1, stronger effect = lower value 1.01 | S. cerevisiae deletion strains, locus YNL153C, strain GIM3, stronger effect = lower value 0.953 | S. cerevisiae deletion strains, locus YNL183C, strain NPR1, stronger effect = lower value 0.946 | S. cerevisiae deletion strains, locus YNL209W, strain ssb2, stronger effect = lower value 1.01 | S. cerevisiae deletion strains, locus YNL233W, strain BNI4, stronger effect = lower value 0.953 | S. cerevisiae deletion strains, locus YNL248C, strain rpa49, stronger effect = lower value 1.02 | S. cerevisiae deletion strains, locus YNL250W, strain rad50, stronger effect = lower value 0.993 | S. cerevisiae deletion strains, locus YNL271C, strain bni1, stronger effect = lower value 0.944 | S. cerevisiae deletion strains, locus YNL322C, strain KRE1 (second series), stronger effect = lower value 1.04 | S. cerevisiae deletion strains, locus YNR049C, strain mso1, stronger effect = lower value 1.02 | S. cerevisiae deletion strains, locus YNR052C, strain pop2, stronger effect = lower value 0.963 | S. cerevisiae deletion strains, locus YOL012C, strain htz1 1.39 | S. cerevisiae deletion strains, locus YOR001W, strain rrp6, stronger effect = lower value 1.02 | S. cerevisiae deletion strains, locus YOR061W, strain CKA2, stronger effect = lower value 0.997 | S. cerevisiae deletion strains, locus YOR069W, strain VPS5, stronger effect = lower value 0.982 | S. cerevisiae deletion strains, locus YOR070C, strain gyp1, stronger effect = lower value 1.01 | S. cerevisiae deletion strains, locus YOR080W, strain dia2, stronger effect = lower value 1.02 | S. cerevisiae deletion strains, locus YOR083W, strain WHI5, stronger effect = lower value 1.03 | S. cerevisiae deletion strains, locus YOR106W, strain vam3, stronger effect = lower value 1.03 | S. cerevisiae deletion strains, locus YOR136W, strain idh2, stronger effect = lower value 0.953 | S. cerevisiae deletion strains, locus YOR144C, strain elg1, stronger effect = lower value 0.951 | S. cerevisiae deletion strains, locus YOR231W, strain MKK1, stronger effect = lower value 0.979 | S. cerevisiae deletion strains, locus YOR265W, strain rbl2, stronger effect = lower value 1.03 | S. cerevisiae deletion strains, locus YOR270C, strain vph1, stronger effect = lower value 1.01 | S. cerevisiae deletion strains, locus YOR290C, strain snf2, stronger effect = lower value 1.04 | S. cerevisiae deletion strains, locus YOR316C, strain cot1, stronger effect = lower value 0.962 | S. cerevisiae deletion strains, locus YPL051W, strain arl3, stronger effect = lower value 1.03 | S. cerevisiae deletion strains, locus YPL078C, strain atp4, stronger effect = lower value 1.04 | S. cerevisiae deletion strains, locus YPL106C, strain sse1, stronger effect = lower value 1.03 | S. cerevisiae deletion strains, locus YPL240C, strain hsp82, stronger effect = lower value 1.02 | S. cerevisiae deletion strains, locus YPL241C, strain CIN2, stronger effect = lower value 0.982 | S. cerevisiae deletion strains, locus YPL256C, strain CLN2, stronger effect = lower value 0.939 | S. cerevisiae deletion strains, locus YPR119W, strain clb2, stronger effect = lower value 0.939 | S. cerevisiae deletion strains, locus YPR141C, strain kar3, stronger effect = lower value 0.975 | S. cerevisiae strains, strain wild type, stronger effect = lower value 1.01
active: S. cerevisiae deletion strains, locus YKL009W, strain mrt4, stronger effect = lower value 0.837 | S. cerevisiae deletion strains, locus YLR418C, strain cdc73, stronger effect = lower value 0.691 | S. cerevisiae deletion strains, locus YML032C, strain rad52, stronger effect = lower value 0.873 | S. cerevisiae deletion strains, locus YNL298W, strain CLA4, stronger effect = lower value 0.908 | S. cerevisiae deletion strains, locus YNL307C, strain MCK1, stronger effect = lower value 0.475 | S. cerevisiae deletion strains, locus YOL147C, strain pex11, stronger effect = lower value 0.886 | S. cerevisiae deletion strains, locus YOR184W, strain ser1, stronger effect = lower value 0.685 | S. cerevisiae deletion strains, locus YPR163C, strain tif3, stronger effect = lower value 0.677 | S. cerevisiae deletion strains, locus YPR167C, strain met16, stronger effect = lower value 0.907 | S. cerevisiae deletion strains, strain wtn01, stronger effect = lower value 0.886
